# MITF act: increases MITF-driven TRPM1 promoter luciferase signal | 300,000 tested, 0.75% active | SK-MEL-5 TRPM1-promoter luciferase, 24 h; % of positive control, neutral wells = 0 | activation, % at 12.5 µM | AID 588334;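 active = mean activation of at least 80% with every replicate also reaching 80%; inconclusive = mean reaches 80% but some replicate falls short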;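 note: 0% = neutral control wells and 100% = parthenolide positive control wells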
# TWEAK Fn14 block: blocks TWEAK-Fn14 interaction in a reporter cell assay. inhibition, % at 10 µM. AID 1159606. TWEAK-stimulated Fn14 reporter cells, luciferase luminescence, 8 h. 360,000 tested, 2% active; in the data active = inhibition above about 50%
# TRPM1 prom inh: reduces MITF-dependent TRPM1 promoter luciferase signal; SK-MEL-5 TRPM1 promoter luciferase, 24 h; inhibition, % at 12.5 µM; 330,000 tested, 0.83% active; AID 488899;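 active = mean inhibition across replicates of 60% or more, whatever share of single replicates reaches that level; inconclusive = some that reach 60%, reason not given; inactive = mean inhibition across replicates below 60%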
# EBV LMP1 NFkB: reduces LMP1-driven NF-kappaB luciferase signal; LMP1-induced NF-kappaB luciferase reporter cells, luminescence; inhibition, % at 12.5 µM; 350,000 tested, 0.69% active; AID 504558; in the data active = inhibition above about 41%; inconclusive = no clear call, values can overlap the other calls;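 note: 0% = neutral control wells and 100% = reference inhibitor control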
# TROY signal inh: blocks TROY-dependent signaling in reporter cells; Q293 LMP1-TROYcd NF-kB luciferase reporter, 4 h; inhibition, % at 10 µM; 360,000 tested, 0.98% active;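 active = compounds whose plate-normalised and pattern-corrected inhibition of the luciferase reporter signal at the single screening dose is 50% or more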
# LGR2 antag: inhibitors of bursicon-induced Drosophila LGR2 receptor cAMP signaling; HEK293 LGR2, CRE-luciferase, bursicon-stimulated, 4 h; inhibition, % at 9.99 µM; 380,000 tested, 0.35% active; AID 720647;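 active = drop in luminescence signal, shown as inhibition above about 50% in the replicate tests, limit read from the data, passing the limit was not always enough; inconclusive = probably only some replicates passing the limit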;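 note: agonist challenge used bursicon conditioned medium at about half maximal strength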
# * hit, by the source's call; ? = inconclusive; . = no result given. Most compounds without a hit are left out; they make up all but 3% or so of the library.
SMILES,MITF act,TWEAK Fn14 block,TRPM1 prom inh,EBV LMP1 NFkB,TROY signal inh,LGR2 antag
Cc1cc(C(=O)CS(=O)(=O)c2ccccc2)cc(C)c1OC(=O)N(C)C,47,30,-44,-15,60*,-75
O=C1CNC[C@H]2[C@@H](c3ccc(Br)cc3)[C@H](CO)N12,.,.,.,.,.,6
N#Cc1cccc(-c2ccc([C@@H]3[C@@H](CO)N4CCCCN(C(=O)Cc5cccnc5)C[C@@H]34)cc2)c1,.,.,.,.,.,-5
CCCCn1c(NC(=O)c2ccc(Br)o2)c(C(=O)OCC)c2nc3ccccc3nc21,7,71*,-5,-9,59*,5
CN1CN(c2ccccc2)C2(CCN(CCCSc3ccccc3NC(=O)/C=C/c3ccccc3)CC2)C1=O,-67,4,69*,11,21,17
NCCc1ccc(OCc2ccccc2)c(OCc2ccccc2)c1,-97,-1,98*,-2,-33,88*
Cc1cccc(-n2c(O)c(/C=C3/C(c4ccccc4)=Nc4ccccc43)c(=O)[nH]c2=O)c1,12,53*,-15,2,-1,-8
O=C1NC(=O)N(C2CCCCC2)C(=O)C1C1c2ccccc2C(=O)N1Cc1ccccc1 (stereo unspecified),-6,-1,12,78*,7,5
COc1ccc(-n2c(O)c(/C=C3\C=Nc4ccc(Br)cc43)c(=O)[nH]c2=O)c(OC)c1,-1,55*,-2,-13,-33,27
Cc1ccc(-c2cc(-c3ccc(C)cc3)[n+](-c3ccccc3)c(-c3ccc(C)cc3)c2)cc1,-101,92*,102*,45*,71*,.
COCCCn1c(N)c(C(=O)Nc2ccccc2)c2nc3ccccc3nc21,.,6,.,.,2,4
O=[N+]([O-])c1ccc(CNCCc2ccccc2)cc1,6,98*,-4,-4,-17,-10
O=C(O)[C@@H]1[C@@H](CO)[C@@H]2Cn3c(ccc(-c4cccnc4)c3=O)[C@H]1N2C(=O)Nc1cc(F)ccc1F,.,.,.,.,.,5
CCC(C)NC(=O)c1c(N)n(Cc2ccc3c(c2)OCO3)c2nc3ccccc3nc12 (stereo unspecified),3,16,-1,-5,57*,.
COC(=O)[C@H]1[C@H](CO)[C@H]2Cn3c(ccc(C4=CCCCC4)c3=O)[C@@H]1N2Cc1ccccc1OC,.,.,.,.,.,6
CN(C)C(=O)[C@H]1[C@H](CO)[C@H]2Cn3c(cccc3=O)[C@@H]1N2CC1CC1,.,.,.,.,.,2
O=C(Cc1ccccn1)N1CCCCN2[C@@H](CO)[C@@H](c3ccc(-c4ccccc4F)cc3)[C@@H]2C1,.,.,.,.,.,16
Cc1cc(C(=O)N=Nc2c(O)n(C)c3ccccc23)c(C)o1,87*,-36,-78,-13,-83,-8
Cc1ccccc1-n1c(C)nc2ccsc2c1=O,.,55*,-7,-4,2,3
CCOC(=O)c1ccc(-[n+]2c(-c3ccccc3)cc(-c3ccccc3)cc2-c2ccccc2)cc1,-75,.,77*,38,.,.
COC(=O)[C@@H]1[C@@H](CO)[C@@H]2Cn3c(ccc(-c4ccccc4F)c3=O)[C@H]1N2CC1CCCC1,.,.,.,.,.,11
O=C(Cc1ccccc1)N1CCCCN2[C@@H](CO)[C@H](c3ccc(C#Cc4ccccc4)cc3)[C@@H]2C1,.,.,.,.,.,12
CC(C)Nc1ccc(Nc2ccccc2)cc1,-9,14,14,3,-6,-9
O=C1CNC[C@@H]2[C@H](c3ccc(Br)cc3)[C@H](CO)N12,.,.,.,.,.,-10
CCCCCc1nc2c(c(=O)c3ccccc3n2C)c(=O)n1C1CCCCCC1,-10,44,8,1,89*,.
SMILES,MITF act,TWEAK Fn14 block,TRPM1 prom inh,EBV LMP1 NFkB,TROY signal inh,LGR2 antag
N#Cc1ccc(-c2ccc([C@H]3[C@@H](CO)N4CCCCN(C(=O)Cc5ccccc5)C[C@H]34)cc2)cc1,.,.,.,.,.,6
O=c1[nH]c(=O)n(-c2ccccc2F)c(O)c1/C=C1\C=Nc2ccccc21,-21,54*,23,0,2,20
CCCN1CCC2(CC1)NC(CO)(CO)CO2,-1,82*,4,-4,.,.
CCN(CC)C(=O)c1ccc(NC(=O)Nc2ccccc2F)cc1,-28,72*,30,51*,76*,75*
Cc1cccc(C)c1-n1nnnc1C(C1CC1)N1CCC2(CC1)C(=O)NCN2c1ccccc1 (stereo unspecified),.,37,.,.,75*,33
CC(=O)OC1CC(OC2C(O)CC(OC3C(O)CC(OC4CCC5(C)C(CCC6C5CCC5(C)C(C7=CC(=O)OC7)C(O)CC65O)C4)OC3C)OC2C)OC(C)C1OC1OC(CO)C(O)C(O)C1O (stereo unspecified),-85,83*,86*,30,44,87*
N#CC(C#N)=Cc1ccc(-c2ccccc2F)o1,-5,70*,5,-20,11,.
C[C@@H]1O[C@@H](O[C@H]2C[C@@H](O)[C@]3(CO)[C@H]4[C@H](O)C[C@]5(C)[C@@H](C6=CC(=O)OC6)CC[C@]5(O)[C@@H]4CC[C@]3(O)C2)[C@H](O)[C@H](O)[C@H]1O,-70,85*,70*,80*,49,.
O=C(Cc1ccncc1)N1CCCCN2[C@H](CO)[C@H](c3ccc(C#Cc4ccccc4F)cc3)[C@@H]2C1,.,.,.,.,.,9
Cc1nc2ccc(Br)cc2c(=O)n1-c1ccc([N+](=O)[O-])c(C(F)(F)F)c1,-4,36,2,11,56*,?
COc1ccc(-n2nnnc2C(c2ccccc2)N2CCC(n3c(=O)[nH]c4ccccc43)CC2)cc1 (stereo unspecified),.,43,.,.,23,18
O=C(N/N=C/c1c(O)n(C2CCCCC2)c(=S)[nH]c1=O)c1ccccc1,-7,-3,6,10,-18,-11
CN1CCN(Cc2ccc3ccccc3c2)CC1,.,-3,11,3,14,5
COc1cccc(OCc2cc(C(=O)N3C[C@H]4C[C@@H](C3)c3cccc(=O)n3C4)no2)c1,101*,-16,-108,-29,-41,-52

# Bioassay records: PubChem BioAssay, several laboratories
